# “And” between values parts separate entries of the source, which are not always exact repeats. Equal entries are not always repeated. Results filed as inconclusive are left out. The source made the active and inactive calls. The call rests on the fitted dose curve; in most records, active means well fitted cell-killing curve with a large enough effect; inconclusive means small, poorly fitted or top-dose-only effect; inactive means flat fitted curve, though single readings scatter.
# Test: Cellular viability qHTS for adrenocortical cancer (ACC) cell line SW-13 (AID 1963989); further: nearly all actives have a fitted effect of over 65% in size;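 on activity (max response): cells grown in serum-free medium with ITS supplement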
# Conditions: SW-13 ACC cells viability, CellTiter-Glo, 48 h; activity (max response): stronger effect = lower value
# Outline: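 Viability was read as CellTiter-Glo luminescence after 48 h compound treatment (up to 46 uM final) of SW-13 cells grown serum-free; titration curves were fit with a four-parameter logistic model to give IC50 and efficacy.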
# On the % scale 0 is the no-effect control and ±100 the full control effect; potency means the concentration at half of the fitted maximal effect.
SMILES,activity (max response),Potency
CC(O)C(=O)O (stereo not given),6.49% (inactive),
COc1cccc(-c2cc(F)ccc2C2Cc3nc(N)nc(C)c3C(=O)N2)n1 (stereo not given),,112 nM (active)
O=c1cc(N2CCOCC2)oc2c(-c3ccc4c(c3)OCCO4)csc12,,11200 nM (active)
CCc1cc2cc(OC)c(OC)cc2c(Cc2ccccc2)n1,-5.12% (inactive),
COc1cc(O)cc(O)c1,-2.38% (inactive),
O=C(Nc1cnn2ccc(N3CCC[C@@H]3c3cc(F)ccc3F)nc12)N1CC[C@H](O)C1,-2.6% (inactive),
CCNC(=O)NCCCOc1cccc(CN2CCCCC2)c1,-6.89% (inactive),
CN(C)C/C=C/C(=O)Nc1ccc(C(=O)N2CCC[C@@H](Nc3ncc(Cl)c(-c4c[nH]c5ccccc45)n3)C2)cc1,,251 nM (active)
CCCCOc1nc(N)c2c(n1)N(Cc1cccc(CN3CCCC3)c1)CC(=O)N2,-4.22% (inactive),
O=c1ncccn1[C@@H]1O[C@H](CO)[C@@H](O)[C@H]1O,-5.69% (inactive),
Nc1c(I)cc(I)c(C(=O)N(CCC(=O)O)c2ccccc2)c1I,-3.73% (inactive),
Cc1[nH]c2ccc(F)cc2c1-c1nc2c3cccnc3c3ncccc3c2[nH]1,,2240 nM (active)
COC1CC(C(=O)c2ccc3c(N)ncc(-c4ccc(-c5cnn(C)c5)cc4)c3n2)C1 (stereo not given),-16.1% (inactive),
Clc1ccccc1CN1CCc2sccc2C1,1.55% (inactive),
CC1(C)O[C@@H]2C[C@H]3[C@@H]4CCC5=CC(=O)C=C[C@]5(C)[C@@]4(F)[C@@H](O)C[C@]3(C)[C@]2(C(=O)CO)O1,4.2% (inactive) and -2% (inactive),

# From PubChem BioAssay (NCATS)
